Measured values: PubChem BioAssay (NCI)
The panel holds about 83,000 compounds, 20% with a hit somewhere; the sample as a whole holds those more often.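 Negative percent growth values reflect cell death: -40 means 40% of the cells present at the start died, and -100 means all died.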 Activity calls are given as the source filed them. How the source made its calls: active means growth percent below 10; inactive means the rest.

How the values were obtained:
Test in all cases: NCI-60 one-dose screen, 48 h (100 = growth as untreated, 0 = no growth, -100 = all killed)
Conditions in all cases: 10 µM unless noted
[1] = test system: SR leukemia
[2] = test system: RPMI-8226 leukemia
[3] = test system: OVCAR-8 ovarian
[4] = test system: OVCAR-5 ovarian
[5] = test system: OVCAR-4 ovarian
[6] = test system: SK-OV-3 ovarian
[7] = test system: IGROV1 ovarian
[8] = test system: OVCAR-3 ovarian
[9] = test system: HS 578T breast
[10] = test system: NCI/ADR-RES ovarian
[11] = test system: T-47D breast
[12] = test system: BT-549 breast
[13] = test system: MDA-MB-435 melanoma
[14] = test system: SW-620 colon
[15] = test system: MCF7 breast
[16] = test system: HCT-116 colon
[17] = test system: HCC-2998 colon
[18] = test system: KM12 colon

Measured: growth

Cc1ccc(Nc2nc(N)nc(Nc3ccc4ccccc4c3)n2)cc1
active: [8] 8.67%
inactive: [1] 26.8% | [2] 48.2% | [3] 47.7% | [4] 79.9% | [5] 74.7% | [6] 58.4% | [7] 51.4% | [9] 47% | [10] 30.6% | [11] 36.2% | [12] 48.1% | [13] 16.6% | [14] 23.5% | [15] 29.6% | [16] 21.8% | [17] 77.5% | [18] 25.1%

CC/C(Cc1ccccc1)=C(/c1ccc(O)cc1)c1ccc(OCCN2CCCC2)cc1
active: [1] -40.2% | [2] -44.1% | [3] -6.37% | [5] -6.26% | [8] -79.6% | [9] -28% | [10] -8.18% | [11] -25.2% | [13] -100% | [14] -78.4% | [15] -67.7% | [16] -87.1% | [17] -90.9% | [18] -75.4%
inactive: [4] 19.8% | [6] 63% | [7] 13.9% | [12] 44.7%

O=C(N/N=C/c1ccc(O)cc1O)c1cccnc1
inactive: [2] 44.6% | [4] 77.6% | [5] 32.6% | [6] 46.8% | [7] 44.3% | [8] 19.8% | [9] 71.6% | [10] 19.1% | [11] 26.9% | [12] 59.5% | [13] 63.8% | [14] 44.6% | [16] 29.8% | [17] 35.1% | [18] 58.3%
active: [1] -6.2% | [3] -8.42% | [15] 7.27%

CC(=O)OCC(=O)C1CCC=CC1OC(C)=O (configuration not stated)
inactive: [1] 98.9% | [2] 100% | [3] 97.2% | [4] 104% | [5] 94.4% | [6] 87.9% | [7] 102% | [8] 107% | [9] 110% | [10] 100% | [11] 87.8% | [12] 103% | [13] 98.3% | [14] 111% | [15] 105% | [16] 100% | [17] 102% | [18] 99.7%

O=[N+]([O-])c1cccc(-c2nc3sccn3c2-c2ccnc(NCCCNS(=O)(=O)c3ccc(F)cc3)n2)c1
inactive: [4] 59.1% | [6] 37.1% | [9] 22.2% | [14] 18.3% | [17] 58.3%
active: [1] 9.01% | [2] -29.7% | [3] 3.44% | [5] -5.32% | [7] 5.03% | [8] 4.12% | [10] -15.5% | [11] -12.1% | [12] -12.1% | [13] 1.66% | [15] -8.37% | [16] 4.43% | [18] 0.995%

O=c1cc(-c2ccccc2)[nH]c2ccccc12
inactive: [1] 22.8% | [2] 22.4% | [3] 35% | [4] 50.6% | [5] 64.5% | [6] 37.5% | [9] 25.9% | [11] 47.9% | [14] 29.8% | [15] 15.6% | [16] 25.1% | [17] 18.5% | [18] 12.7%
active: [7] -7.72% | [8] -37.8% | [10] -2.1% | [12] -12.2% | [13] -16.8%

Cc1ccc2cnc(N)c(C#Cc3cncc(C(=O)Nc4ccc(CN5CCN(C)CC5)c(C(F)(F)F)c4)c3)c2c1
active: [1] -31.2% | [2] -31.4% | [3] -85.4% | [4] -89% | [5] -88% | [6] -17.5% | [7] -59.8% | [8] -97.6% | [9] -39.2% | [10] -67.2% | [11] -65.2% | [12] -75.1% | [13] -96.6% | [14] -86.1% | [15] -85.8% | [16] -36.1% | [17] -82.9% | [18] -82.6%

Nc1cccc(-c2nc3sccn3c2-c2ccnc(NCCCNS(=O)(=O)c3ccc(C(F)(F)F)cc3)n2)c1
active: [2] -29.7% | [3] 7.14% | [5] -1% | [7] 4.78% | [8] 6.08% | [10] 0.058% | [11] -16.9% | [12] 0.811% | [13] -14.8% | [15] 2.11% | [16] 3.07% | [18] 1.52%
inactive: [1] 15.5% | [4] 40.9% | [6] 23.8% | [9] 12.3% | [14] 12.7% | [17] 18.1%

O=C(CN1CCOCC1)Nc1ccc(Cn2nnc3c2C(=O)c2nnn(Cc4ccc(NC(=O)CN5CCOCC5)cc4)c2C3=O)cc1
active: [1] -21.3% | [2] -18.9% | [3] -58.3% | [4] -21.9% | [5] -93.4% | [6] 0.088% | [7] -41.4% | [8] -19% | [11] -26.5% | [12] -95.6% | [13] -77.1% | [14] 4.23% | [15] -62% | [16] -75.1% | [17] -42% | [18] 6.44%
inactive: [9] 11.6% | [10] 103%
